The values that follow come from PubChem BioAssay (NCI).

This is part of a sample that, as a whole, favours compounds with a hit. Of some 83,000 tested, about 20% had one in any assay.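 Percent growth is the endpoint: 0 to 100 indicates growth inhibition (40 means 60% inhibition), 0 means no net growth, and negative values indicate cell death.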 A number with no mark means an inactive call. Active and inactive are the calls of the source. Rule for the calls: active = growth percent below 10; inactive = the rest.

Test systems include NCI-H23 lung; NCI-H226 lung; NCI-H322M lung; HOP-62 NSCLC; NCI-H460 lung; HOP-92 NSCLC; NCI-H522 lung; A549/ATCC NSCLC; 786-0 renal; COLO 205 colon; DU-145 prostate; K-562 leukemia; MALME-3M melanoma; MDA-MB-231 breast; RXF 393 renal; SF-268 CNS; SF-295 CNS; SF-539 CNS; UACC-257 melanoma; M14 melanoma.
Holding throughout (test): NCI-60 one-dose screen, 48 h (100 = growth as untreated, 0 = no growth, -100 = all killed)
Common to all, as to conditions: 10 µM unless noted

`CN(C)c1ccc(/C=C/c2n(Cc3ccc4ccccc4c3)c3ccccc3[n+]2Cc2ccc3ccccc3c2)cc1`: the growth in the assay on NCI-H23 lung was -91.4% (active); in the assay with NCI-H226 lung, -65.2% (active); in the assay with NCI-H322M lung, -90% (active); in the assay with HOP-62 NSCLC, -63.3% (active); in the assay on NCI-H460 lung, -75.9% (active); with HOP-92 NSCLC, -67.2% (active). Also, the growth was -69.1% (active) with NCI-H522 lung; -53.4% (active) in the assay on A549/ATCC NSCLC; -72% (active) in the assay on 786-0 renal; -41.7% (active) in the assay with COLO 205 colon; -43.3% (active) in the assay with DU-145 prostate; 2.08% (active) in the assay with K-562 leukemia. Further, the growth was -68% (active) in the assay on MALME-3M melanoma; -80.3% (active) with MDA-MB-231 breast; -74.4% (active) with RXF 393 renal; -59.1% (active) with SF-268 CNS; -98.9% (active) in the assay with SF-295 CNS; -95.3% (active) with SF-539 CNS. Further, the growth is -74.3% (active) in the assay with UACC-257 melanoma and -69.2% (active) in the assay on M14 melanoma.
For `Cc1ccc(C(=O)Nc2cc(-c3ccccc3)cc(C(F)(F)F)c2)cc1C#Cc1cnc2cccnn12`, the growth was 63.3% in the assay with NCI-H23 lung; 51.2% in the assay on NCI-H226 lung; 102% in the assay on NCI-H322M lung; 108% with HOP-62 NSCLC; 51.1% in the assay with NCI-H460 lung; 95.4% with HOP-92 NSCLC. Moreover, the growth in the assay on NCI-H522 lung is 56.3%; in the assay with A549/ATCC NSCLC it was 68.9%; in the assay with 786-0 renal, 60%; in the assay with COLO 205 colon, 73.1%; in the assay with DU-145 prostate, 84.8%; in the assay on K-562 leukemia it was 5.94% (active). Also, the growth was 39% in the assay on MALME-3M melanoma; 57.3% in the assay with MDA-MB-231 breast; 73.7% with RXF 393 renal; 91.9% in the assay with SF-268 CNS; 68% in the assay with SF-295 CNS; 63.8% with SF-539 CNS. The growth in the assay with UACC-257 melanoma is 65.8%; in the assay on M14 melanoma, 36.8%.
For the molecule `N#C/C(=C/c1ccc([N+](=O)[O-])cc1)c1nnc(NC(=O)c2ccc(-n3c(=O)[nH]c4ccccc4c3=O)cc2)s1`, the growth with NCI-H23 lung is 91.9%; with NCI-H226 lung, 87.8%; in the assay on NCI-H322M lung, 97.5%; in the assay on HOP-62 NSCLC, 85.6%; in the assay with NCI-H460 lung it was 79.2%; in the assay with HOP-92 NSCLC, 101%. Moreover, the growth in the assay with NCI-H522 lung was 108%; with A549/ATCC NSCLC, 102%; in the assay with 786-0 renal, 104%; in the assay on COLO 205 colon it was 122%; in the assay on DU-145 prostate, 83.1%; with K-562 leukemia it was 103%. Further, the growth in the assay with MALME-3M melanoma was 91.6%; in the assay with MDA-MB-231 breast, 89.5%; in the assay with RXF 393 renal, 87.9%; with SF-268 CNS it was 110%; in the assay with SF-295 CNS, 100%; with SF-539 CNS it was 93.6%. Moreover, the growth with UACC-257 melanoma is 105%; with M14 melanoma it was 120%.
As to `COc1ccc2[nH]c(=O)cc(-n3ncc(C(=O)/C=C/c4cc(OC)c(OC)c(OC)c4)c3C)c2c1`, the growth is -45.1% (active) in the assay on NCI-H23 lung; -21.7% (active) in the assay on NCI-H226 lung; 5.89% (active) with NCI-H322M lung; 0.688% (active) in the assay with HOP-62 NSCLC; -30.4% (active) in the assay with NCI-H460 lung; 44.2% with HOP-92 NSCLC. Besides, the growth with NCI-H522 lung is -81.1% (active); in the assay with A549/ATCC NSCLC, 8.31% (active); in the assay on 786-0 renal it was -15% (active); in the assay on COLO 205 colon it was -92.5% (active); in the assay on DU-145 prostate, -2.23% (active); in the assay on K-562 leukemia, 1.01% (active). Further, the growth in the assay with MALME-3M melanoma was -25.7% (active); in the assay on MDA-MB-231 breast, 1.48% (active); in the assay on RXF 393 renal, -74.8% (active); with SF-268 CNS, 8.19% (active); in the assay on SF-295 CNS, 11.3%; in the assay on SF-539 CNS, -59.8% (active). For the same molecule, the results for the growth in the assay with UACC-257 melanoma and in the assay on M14 melanoma were -6.58% (active) and -48.3% (active), respectively.
As to `Cn1cc(-c2cc(N)n3nc(-c4c[nH]c5ccc(F)cc45)cc3n2)c2cccnc21`, the growth in the assay with NCI-H23 lung is -68.2% (active); in the assay with NCI-H226 lung, -67.5% (active); with NCI-H322M lung, -37.5% (active); in the assay with HOP-62 NSCLC, -85.9% (active); in the assay on NCI-H460 lung, -50.6% (active); with HOP-92 NSCLC, -73.7% (active). Moreover, the growth with NCI-H522 lung is -68.8% (active); in the assay on A549/ATCC NSCLC, -87.1% (active); in the assay with 786-0 renal it was -95.2% (active); in the assay with COLO 205 colon, -79.1% (active); in the assay on DU-145 prostate, -75.7% (active); in the assay with K-562 leukemia it was -32% (active). In addition, the growth was -93% (active) with MALME-3M melanoma; -85.9% (active) in the assay on MDA-MB-231 breast; -81.2% (active) in the assay with RXF 393 renal; -27% (active) with SF-268 CNS; -93.9% (active) in the assay on SF-295 CNS; -96.3% (active) in the assay with SF-539 CNS. For the same molecule, the growth was -87.3% (active) in the assay on UACC-257 melanoma and -89.5% (active) in the assay with M14 melanoma.
Consider `CCOc1ccccc1[C@H]1C(C(=O)c2ccc(Cl)cc2)C2(N[C@@H]1c1ccccc1)C(=O)Nc1ccc(Cl)cc12` (stereo not given in full), for which the growth in the assay with NCI-H23 lung is 21.5%; in the assay on NCI-H226 lung it was 20.3%; in the assay with NCI-H322M lung, 48.7%; with HOP-62 NSCLC, 42.6%; with NCI-H460 lung, 17.3%; with HOP-92 NSCLC, 2.97% (active). Moreover, the growth was 34.1% in the assay on NCI-H522 lung; 40.5% in the assay with A549/ATCC NSCLC; 35% with 786-0 renal; 15.3% in the assay with COLO 205 colon; 45.2% in the assay with DU-145 prostate; 6.17% (active) with K-562 leukemia. Further, the growth in the assay on MALME-3M melanoma is 45.7%; in the assay on MDA-MB-231 breast it was 28.8%; in the assay on RXF 393 renal it was 2.56% (active); with SF-268 CNS, 46.6%; with SF-295 CNS it was 11.1%; with SF-539 CNS it was 37.2%. The growth with UACC-257 melanoma was 69.5%; with M14 melanoma it was 22.5%.
In the case of `Cc1ccc(-c2cc(-c3ccccc3)[nH]c(=O)c2C#N)cc1`, the growth in the assay on NCI-H23 lung was 96.4%; with NCI-H226 lung, 86.8%; with NCI-H322M lung, 91.2%; in the assay with HOP-62 NSCLC, 85.3%; in the assay on NCI-H460 lung, 90.8%; in the assay with HOP-92 NSCLC it was 45.7%. Further, the growth was 74.9% in the assay with NCI-H522 lung; 77.3% in the assay on A549/ATCC NSCLC; 88.4% in the assay on 786-0 renal; 124% in the assay with COLO 205 colon; 97.3% in the assay on DU-145 prostate; 74.4% in the assay with K-562 leukemia. Further, the growth was 106% in the assay with MALME-3M melanoma; 83.8% in the assay with MDA-MB-231 breast; 101% in the assay on RXF 393 renal; 92.9% in the assay on SF-268 CNS; 90.4% in the assay on SF-295 CNS; 81.9% in the assay on SF-539 CNS. Further, the growth was 101% in the assay with UACC-257 melanoma and 111% in the assay on M14 melanoma.
